Experimental data from PubChem BioAssay (NCI).
About 83,000 compounds went through this panel and 20% of them were active in at least one assay; those are over-represented in the sample as a whole.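 Single-dose data. Exposure time 48 hours. Values below 10 considered active.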 A number with no mark means an inactive call. Active and inactive are the calls of the source.

Test system: HL-60(TB) leukemia
Assay: NCI-60 one-dose screen, 48 h (100 = growth as untreated, 0 = no growth, -100 = all killed)
Conditions: 10 µM unless noted

Structure (SMILES)	growth
CCc1nn2c(-c3ccccc3)c(-c3cc(OC)c(OC)c(OC)c3)nc2s1	68%
C/C(Cc1ccc(Cl)cc1)=C(\c1ccc(OCCN2CCCCCC2)cc1)c1ccc(OC(=O)c2ccccc2)cc1	23.1%
COc1cc2c(cc1-c1c(C)noc1C)ncc1nc(C3CCCCC3)n(C3CCC(OC(F)F)CC3)c12 (stereo not given)	-25.1% (active)
CCOP(=O)(OCC)/C(C#N)=C/c1c(C)[nH]c2ccccc12	96.6%
C[C@@H]1CC[C@@H]2[C@@H]1[C@H](OC(=O)/C=C/c1ccccc1)[C@]1(CCCOCCOCCOCCOC(=O)CCCC[C@@H]3SC[C@@H]4NC(=O)N[C@@H]43)C[C@@H](OC(=O)CO)[C@@]2(C)O1	98.1%
Cc1cccc(C)c1NC(=O)CSC(=S)N1CCN(CCOCCO)CC1	88.7%
N#Cc1nn(-c2cc(=O)[nH]c3ccc(Br)cc23)c(N)c1C#N	-11.2% (active)
Cn1cc(-c2csc(-c3cccc(F)c3)n2)c2cccnc21	2.72% [100 µM] (active)
CC(O)Cc1c[nH]c(=O)[nH]c1=O (stereo not given)	103%
O=C(O)CSCSCC(=O)O	98.5%
Cc1ccc(NS(=O)(=O)c2ccc3c(c2)C2OCCC2C(c2ccc(C(=O)C(C)C)cc2)N3)cc1C (stereo not given)	20.4%
CCN(CC)c1ccc(CNc2cc(C)nc3ccc(OC)cc23)cc1	-56.3% (active)
CCNCc1ccc(O)c2ncccc12	13.1%
C#C[C@]1(O)CC[C@H]2[C@@H]3CC=C4c5sc(Nc6ccccc6)nc5CC[C@]4(C)[C@H]3CC[C@@]21C	7.59% (active)
CC(C)(C)OC(=O)NCCc1ccc(N)cc1	89.4%
CC(=O)N1N=C(c2ccc(Nc3nc(Nc4ccc(F)cc4)nc(Nc4ccc(F)cc4)n3)cc2)CC1c1cccc([N+](=O)[O-])c1 (stereo not given)	0% (active)
COC(=O)c1c2c(c(C)[n+]([O-])c1C)C(=O)C=C(NCc1ccc(Cl)cc1)C2=O	-30.5% (active)
COC(=O)c1ccc2c(c1)Oc1ccc(Cl)cc1-c1cc(C)nn1-2	103%
COc1ccc(Oc2nc(Nc3ccc(N4CCCCC4)nc3)ncc2NC(=O)c2cc(OC)cc(OC)c2)cc1	0.492% (active)
CN=C1C=CC(=C(c2ccc(N(C)C)cc2)c2ccc(N(C)C)cc2)C=C1	-1.23% (active)

Structure (SMILES)	growth
Cc1[nH]c(C(=O)Nc2ccccc2OC2CCNCC2)c(Cl)c1Cl	-57.1% (active)
CCc1ccc(C2=NN(c3ccc(S(C)(=O)=O)cc3)C(=O)CC2)cc1	6.73% (active)
CCC(C)[C@H](NC(=O)NC(=O)NC(=O)CI)C(=O)OC (stereo not given in full)	71.8%
CSC1=Nc2c(c(C)c(-c3ccccc3)n2CCCC(=O)O)C2=NC(=O)C[C@H](C)N12	93.2%
CC1=C2C(=C[C@@](C)(CO)[C@@H]2OC(=O)N(C)CCN(C)C(=O)OC(C)(C)C)C(=O)[C@](C)(O)C12CC2	46.1%
COC(=O)C(C)Oc1ccc(OC#N)cc1 (stereo not given)	46.1%
CNC(=O)c1c(NC(=O)c2ccc(C(C)(C)C)cc2)sc2c(CN(C)C)c(O)ccc12	-33% (active)
CCCCCCCCCCCC(=O)OC(C)C(=O)Nc1ccccc1 (stereo not given)	91.7%
CC(=O)c1ccc(-n2c(-c3cc(-c4ccsc4)n[nH]3)n[nH]c2=S)cc1	112%
Oc1ccc(N=Nc2ccccn2)c(O)c1	-37.3% (active)
S=C(Nc1ccc(Cl)cc1)Nc1ccc(Cl)cc1 (tested in a mixture with another compound)	8.57% (active)
O=S(=O)(NCCO)c1ccc(OCCOc2ccc(S(=O)(=O)NCCO)cc2)cc1	68.4%
O=C1c2cccc3cccc(c23)C(=O)N1Nc1nc(N2CCOCC2)nc(N2CCN(c3ccccc3)CC2)n1	56.3%
CCCCC/C=C/C/C=C/CCCCCCCC1=NC(C)(C)CN1C(C)C	13.7%
O=C(Nc1ccc(Cl)c(Cl)c1)NC(CO)(CO)CO	102%
O=C1Nc2cc(Cl)ccc2Oc2cc(Oc3ccccc3)ccc21	38.6%
COc1cc2c(cc1O)CC[C@@H]1C2CC[C@@]2(C)C1CC[C@@H]2O (stereo not given in full)	-3.13% (active)
Nc1n[nH]c2cccc(C#Cc3cccc(C(=O)Nc4cccc(C(F)(F)F)c4)c3)c12	30.4%
Cc1onc2c(-c3ccccc3)n[nH]c(=O)c12	90.2%
CC/C=C\C[C@H](O)C/C=C1/C(=O)C=C[C@@H]1C/C=C\CCCC(=O)NC(C)C	-28.2% (active)
